Experiment [1] can be described thus: A CellTox Green Cytotoxicity Assay to monitor cytotoxicity in HEK293 cells - 40 hour (AID 1224871). Note: nearly all actives have a fitted effect of over 45% in size. Note: potency is the fitted concentration of half-maximal effect. The method, boiled down: (§1)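 Nonlytic real-time cytotoxicity: HEK293 + CellTox Green reagent plated, 5 h preincubation, pintool compound addition (23 nL in DMSO), 37 C for 40 h, fluorescence measured at successive time points.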
Experiment [2] can be described thus: qHTS RealTime-Glo MT Cell Viability Assay in HepG2 cells - 8 hour (AID 1224873). Note: % is set by controls: 0 for no effect and ±100 for the full control effect; nearly all actives have a fitted effect of over 55% in size. The method, boiled down:
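HepG2 cells mixed with RealTime-Glo MT reagents (NanoLuc plus cell-permeant prosubstrate) were seeded at 600 cells/well, incubated 5 h at 37 C/5% CO2, then pinned with compounds in DMSO; nonlytic luminescence tracked viability during 40 h treatment.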
(In qHTS, concentration-response curves come from the screen itself.)

Experiment [3] can be described thus: qHTS RealTime-Glo MT Cell Viability Assay in HEK293 cells - 40 hour (AID 1224874). For max response: % is set by controls: 0 for no effect and ±100 for the full control effect. Note: nearly all actives have a fitted effect of over 50% in size. Note: potency is the fitted concentration of half-maximal effect. The conditions noted are these: RealTime-Glo luminescence; max response: active compounds read low. The method, boiled down: (§2)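 Cells were seeded together with NanoLuc luciferase and a prosubstrate that viable cells reduce to a luciferase substrate. After a 5 h incubation at 37 C/5% CO2, compounds were added and luminescence was measured repeatedly during 40 h of treatment.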

Experiment [4] is described as follows: A CellTox Green Cytotoxicity Assay to monitor cytotoxicity in HEK293 cells - 24 hour (AID 1224875). Note: nearly all actives have a fitted effect of over 45% in size. Note: potency is the fitted concentration of half-maximal effect. The method, boiled down:
as §1

A short description of experiment [5]: A CellTox Green Cytotoxicity Assay to monitor cytotoxicity in HepG2 cells - 16 hour (AID 1224876). Note: nearly all actives have a fitted effect of over 45% in size. Note: potency is the fitted concentration of half-maximal effect. The method, boiled down: (§3)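 Read-out is fluorescence of a cyanine dye excluded from live cells that stains DNA of dead HepG2 cells, with signal proportional to cytotoxicity. Plates were read at 0, 8, 16, 24, 32 and 40 h after compound addition.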
Experiment [6] in a line: qHTS RealTime-Glo MT Cell Viability Assay in HepG2 cells - 32 hour (AID 1224877). Note: nearly all actives have a fitted effect of over 55% in size. Note: potency is the fitted concentration of half-maximal effect. The method, boiled down: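 qHTS, HepG2, 600 cells/well, RealTime-Glo (NanoLuc + prosubstrate) added with cells; 5 h preincubation; DMSO compound addition; 37 C; luminescence at 0/8/16/24/32/40 h.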
The nature of experiment [7]: A CellTox Green Cytotoxicity Assay to monitor cytotoxicity in HepG2 cells - 24 hour (AID 1224878). For Cytotoxicity: % is set by controls: 0 for no effect and ±100 for the full control effect. Note: nearly all actives have a fitted effect of over 45% in size. Note: potency is the fitted concentration of half-maximal effect. The method, boiled down:
as §3

Experiment [8] in a line: A CellTox Green Cytotoxicity Assay to monitor cytotoxicity in HepG2 cells - 40 hour (AID 1224879). Note: nearly all actives have a fitted effect of over 40% in size. Note: potency is the fitted concentration of half-maximal effect. The method, boiled down: as §3
Experiment [9] can be described thus: qHTS RealTime-Glo MT Cell Viability Assay in HEK293 cells - 0 hour (AID 1224880). Note: nearly all actives have a fitted effect of over 45% in size. Note: potency is the fitted concentration of half-maximal effect. The method, boiled down: as §2
Experiment [10] is described as follows: qHTS RealTime-Glo MT Cell Viability Assay in HEK293 cells - 16 hour (AID 1224872). Note: potency is the fitted concentration of half-maximal effect; nearly all actives have a fitted effect of over 50% in size. The method, boiled down: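 Assay medium contained NanoLuc luciferase plus cell-permeant prosubstrate, added with HEK293 cells at 600 cells/well. After 5 h at 37 C/5% CO2 compounds were added; plates stayed at 37 C for 40 h with serial luminescence reads.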

Results filed as inconclusive are left out. A number with no mark means an inactive call. Activity calls are given as the source filed them. Calls come from the whole dose curve; as a rule, active = well fitted curve in the direction sought with a large enough effect in the repeat runs; inconclusive = weak or mixed curves; inactive = no such curve, though single readings can be large; an effect the other way counts as inactive or inconclusive.

Take `CCOC(=O)c1ccc(I)cc1`: the Potency in experiment [1] and in experiment [4] was 35 µM (active) in each case. In addition, the Potency result in experiment [2], in experiment [5], in [6], in [7], in [8] and in [9] was “inactive” throughout. The max response in [3] was -24.8%.

As to `C=C(C)[C@@H]1CCC2=CCC[C@@H](C)[C@]2(C)C1`, the Potency entry in experiment [1], in experiment [2], in experiment [4] and in [6] was “inactive” throughout. Also, the max response in experiment [3] is 0.724%.

For `CC(C)C(O)(c1ccc(OC(F)(F)F)cc1)c1cncnc1` (stereo not given), the Potency result in [1], in experiment [2], in experiment [4], in [5], in [6] and in experiment [7] was “inactive” each time. In experiment [8], the Potency result is “inactive”.

On to `CCCCN(CCN(CCCC)C(=O)N1CCOCC1)C(=O)N1CCOCC1`, for which the Potency entry in experiment [1], in experiment [2], in experiment [4], in [5], in [6] and in [7] was “inactive” throughout. Also, the Potency entry in experiment [8] and in experiment [9] was “inactive” throughout. For the same compound, in [3], the max response is -14%.

In the case of `C[C@]1(Cn2ccnn2)[C@H](C(=O)O)N2C(=O)C[C@H]2S1(=O)=O`, the Potency entry in experiment [1], in [2], in [4], in [5], in experiment [6] and in experiment [7] was “inactive” throughout. Also, the Potency entry in [8] is “inactive”. For the same compound, the max response in experiment [3] was 2.48%.

As for `CC(=O)N/N=C/c1ccc([N+](=O)[O-])o1`, the Potency result in experiment [1], in [2], in experiment [4], in experiment [5], in [6] and in [7] was “inactive” each time. For the same compound, the Potency result in experiment [9] was “inactive”. The max response in [3] is 8%.

For the compound `COC(=O)c1nc(Cl)c(Cl)nc1N`, the Potency was 13.4 µM (active) in experiment [1], 12 µM (active) in experiment [10], 4.77 µM (active) in experiment [3] and 10.7 µM (active) in experiment [6]. The Potency entry in experiment [9] was “inactive”.

In the case of `CC(CN(C)C)C(C)(O)Cc1ccc(Cl)cc1` (stereo not given), the Potency entry in [1], in experiment [2], in [4], in [6], in experiment [7] and in experiment [8] was “inactive” in each case. Also, the max response in experiment [3] is -0.684%.

Turning to `Cc1ccc(C(C)(C)O)cc1`, the Potency result in experiment [1], in experiment [2], in experiment [4], in [5], in experiment [6] and in [7] was “inactive” each time. Further, the Potency entry in experiment [8] is “inactive”. In experiment [3], the max response is -0.324%.

On to `O=C1Cc2ccccc2N1c1c(Cl)cccc1Cl`, for which the Potency result in experiment [1], in [2], in [4], in experiment [5], in experiment [6] and in [9] was “inactive” in each case. Also, the Potency in experiment [3] was 21.9 µM (active).

Turning to `CC1=Nc2ccc3ccccc3c2C1(C)C`, the Potency result in [1], in experiment [2], in [4], in experiment [6] and in experiment [9] was “inactive” throughout. The max response in [3] is -26.2%.

As for `CN(C)CCN1C(=O)c2ccccc2N(C)c2ccccc21`, the Potency result in [1], in experiment [2], in experiment [4], in [5], in experiment [6] and in [7] was “inactive” throughout. The Potency result in [8] and in [9] was “inactive” throughout. For the same compound, the max response in experiment [3] is -6.83%.

As to `O=[N+]([O-])c1ccc(O/N=C/c2cc(Br)c(O)c(Br)c2)c([N+](=O)[O-])c1`, the Potency entry in [1], in [2], in [4], in experiment [5], in experiment [7] and in [8] was “inactive” each time. Further, the Potency result in [9] is “inactive”. Moreover, the Potency in experiment [3] was 43.4 µM (active).

In the case of `COC(=O)C1=C(C)NC(C)=C(C(=O)O[C@@H]2CCCN(Cc3ccccc3)C2)[C@@H]1c1cccc([N+](=O)[O-])c1`, the Potency entry in experiment [1], in [2], in experiment [4], in experiment [5], in experiment [7] and in experiment [8] was “inactive” in each case. In [3], the max response is -29.2%. In addition, in [9], the Potency is 8.49 µM (active).

On to `O=C1c2ccccc2C(=O)c2c(O)c(O)cc(O)c21`, for which the Potency result in [1], in experiment [2], in [4], in [5], in [6] and in [7] was “inactive” each time. For the same compound, the Potency entry in [8] and in experiment [9] was “inactive” throughout. In addition, the max response in experiment [3] is 9.06%.

Regarding `CC(CCC(=O)O)C(=O)O` (stereo not given), the Potency entry in experiment [1], in experiment [2], in [4], in [5], in experiment [6] and in experiment [7] was “inactive” in each case. Also, the Potency result in experiment [8] and in [9] was “inactive” throughout. In experiment [3], the max response is 0%.

Turning to `CC(C)C[C@H](NC(=O)[C@H](CCc1ccccc1)NC(=O)CN1CCOCC1)C(=O)N[C@@H](Cc1ccccc1)C(=O)N[C@@H](CC(C)C)C(=O)[C@@]1(C)CO1`, the Potency in [1] is 0.0756 µM (active); in [3], 0.0268 µM (active); in [5] it was 10.7 µM (active); in experiment [6] it was 0.0268 µM (active); in experiment [7], 0.268 µM (active); in experiment [8], 0.0169 µM (active). Besides, the Potency result in [2], in experiment [4] and in experiment [9] was “inactive” in each case.

As to `CC1CC(C)C(=O)C1=O` (stereo not given), the Potency entry in experiment [1], in experiment [2], in experiment [4], in experiment [5], in experiment [6] and in experiment [7] was “inactive” in each case. Besides, the Potency entry in [8] and in experiment [9] was “inactive” throughout. Besides, the Potency in experiment [3] is 13.8 µM (active).

Turning to `CC(=O)OCC(=O)NCCCOc1cccc(CN2CCCCC2)c1`, the Potency entry in experiment [1], in [2], in experiment [4], in experiment [5], in [6] and in experiment [7] was “inactive” each time. Further, the Potency result in experiment [8] is “inactive”. Further, the max response in experiment [3] was 1.71%.

As for `CO[C@]1(NC(=O)CSC(F)F)C(=O)N2C(C(=O)O)=C(CSc3nnnn3CCO)CO[C@H]21`, the Potency result in [1], in [2], in experiment [4], in [5], in experiment [6] and in experiment [7] was “inactive” each time. In addition, the Potency entry in experiment [8] and in experiment [9] was “inactive” each time. Besides, in experiment [3], the max response was 21.2%.

For the compound `O=C(O)CCCCCCCCCCCBr`, the Potency result in experiment [1], in experiment [2], in [4], in experiment [5], in experiment [6] and in experiment [7] was “inactive” throughout. Moreover, the Potency result in [8] and in experiment [9] was “inactive” in each case. The max response in [3] was -7.89%.

Turning to `CC(=O)OCC[N+](C)(C)C`, the Potency result in experiment [1], in [2], in experiment [4], in [5], in experiment [6] and in [7] was “inactive” throughout. For the same compound, the Potency entry in experiment [8] and in experiment [9] was “inactive” throughout. In addition, the max response in [3] was 1.87%.

The record behind these values is PubChem BioAssay (Tox21).
